Reference: publication PMC7156710, “The Sox2 transcription factor binds RNA”

Legend:
Experiment in all cases: fluorescence anisotropy; 10 mM Tris-HEPES pH 7.5, 8% Ficoll, 0.05% NP-40, 135 mM KCl, 15 mM NaCl, 1 mM DTT, 0.1 mg/mL BSA; 2 nM DNA or 3 nM RNA; low values mean tight binding
Details in all cases: protein: recombinant; tags: N-terminal His6 and thrombin site, not removed; label: FAM; only (+) strand given; dsDNA, one strand shown
[1] = molecular target: Sox2-HMG (His6 retained) E78A (Homo sapiens, UniProt P48431 38-121, E78A)
Outline: (§1)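 Alanine-substituted Sox2-HMG domains were made by site-directed mutagenesis and Ni-NTA purified with the His6 tag retained. They were titrated against 2 nM fluorescein-labeled DNA or 3 nM fluorescein-labeled RNA in Tris-HEPES pH 7.5 binding buffer for at least 1 h. Polarization was read on a CLARIOstar, with triplicate titrations each read three times. Dissociation constants were fit in Kaleidagraph and expressed as the mutant-to-wild-type ratio.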

[2] = molecular target: Sox2-HMG (His6 retained) S72A (Homo sapiens, UniProt P48431 38-121, S72A)
Outline: as §1

[3] = molecular target: Sox2-HMG (His6 retained) E104A (Homo sapiens, UniProt P48431 38-121, E104A)
Outline: as §1

[4] = molecular target: Sox2-HMG (His6 retained) K58A (Homo sapiens, UniProt P48431 38-121, K58A)
Outline: as §1

[5] = molecular target: Sox2-HMG (His6 retained) H67A (Homo sapiens, UniProt P48431 38-121, H67A)
Outline: as §1

[6] = molecular target: Sox2-HMG (His6 retained) K42A (Homo sapiens, UniProt P48431 38-121, K42A)
Outline: as §1

[7] = molecular target: Sox2-HMG (His6 retained) M45A (Homo sapiens, UniProt P48431 38-121, M45A)
Outline: as §1

[8] = molecular target: Sox2-HMG (His6 retained) N63A (Homo sapiens, UniProt P48431 38-121, N63A)
Outline: as §1

[9] = molecular target: Sox2-HMG (His6 retained) K115A (Homo sapiens, UniProt P48431 38-121, K115A)
Outline: as §1

[10] = molecular target: Sox2-HMG (His6 retained) E70A (Homo sapiens, UniProt P48431 38-121, E70A)
Outline: as §1

[11] = molecular target: Sox2-HMG (His6 retained) K87A (Homo sapiens, UniProt P48431 38-121, K87A)
Outline: as §1

[12] = molecular target: Sox2-HMG (His6 retained) W79A (Homo sapiens, UniProt P48431 38-121, W79A)
Outline: as §1

[13] = molecular target: Sox2-HMG (His6 retained) E62A (Homo sapiens, UniProt P48431 38-121, E62A)
Outline: as §1

[14] = molecular target: Sox2-HMG (His6 retained) R114A (Homo sapiens, UniProt P48431 38-121, R114A)
Outline: as §1

[15] = molecular target: Sox2-HMG (His6 retained) S69A (Homo sapiens, UniProt P48431 38-121, S69A)
Outline: as §1

[16] = molecular target: Sox2-HMG (His6 retained) R96A (Homo sapiens, UniProt P48431 38-121, R96A)
Outline: as §1

[17] = molecular target: Sox2-HMG (His6 retained) R40A (Homo sapiens, UniProt P48431 38-121, R40A)
Outline: as §1

[18] = molecular target: Sox2-HMG (His6 retained) W51A (Homo sapiens, UniProt P48431 38-121, W51A)
Outline: as §1

[19] = molecular target: Sox2-HMG (His6 retained) S83A (Homo sapiens, UniProt P48431 38-121, S83A)
Outline: as §1

[20] = molecular target: Sox2-HMG (His6 retained) R111A (Homo sapiens, UniProt P48431 38-121, R111A)
Outline: as §1

[21] = molecular target: Sox2-HMG (His6 retained) E84A (Homo sapiens, UniProt P48431 38-121, E84A)
Outline: as §1

[22] = molecular target: Sox2-HMG (His6 retained) K95A (Homo sapiens, UniProt P48431 38-121, K95A)
Outline: as §1

[23] = molecular target: Sox2-HMG (His6 retained) F48A (Homo sapiens, UniProt P48431 38-121, F48A)
Outline: as §1

[24] = molecular target: Sox2-HMG (His6 retained) R74A (Homo sapiens, UniProt P48431 38-121, R74A)
Outline: as §1

[25] = molecular target: Sox2-HMG (His6 retained) Q61A (Homo sapiens, UniProt P48431 38-121, Q61A)
Outline: as §1

[26] = molecular target: Sox2-HMG (His6 retained) R88A (Homo sapiens, UniProt P48431 38-121, R88A)
Outline: as §1

[27] = molecular target: Sox2-HMG (His6 retained) K73A (Homo sapiens, UniProt P48431 38-121, K73A)
Outline: as §1

[28] = molecular target: Sox2-HMG (His6 retained) E86A (Homo sapiens, UniProt P48431 38-121, E86A)
Outline: as §1

[29] = molecular target: Sox2-HMG (His6 retained) R53A (Homo sapiens, UniProt P48431 38-121, R53A)
Outline: as §1

[30] = molecular target: Sox2-HMG (His6 retained) R113A (Homo sapiens, UniProt P48431 38-121, R113A)
Outline: as §1

[31] = molecular target: Sox2-HMG (His6 retained) T85A (Homo sapiens, UniProt P48431 38-121, T85A)
Outline: as §1

[32] = molecular target: Sox2-HMG (His6 retained) M49A (Homo sapiens, UniProt P48431 38-121, M49A)
Outline: as §1

[33] = molecular target: Sox2-HMG (His6 retained) R56A (Homo sapiens, UniProt P48431 38-121, R56A)
Outline: as §1

[34] = molecular target: Sox2-HMG (His6 retained) K80A (Homo sapiens, UniProt P48431 38-121, K80A)
Outline: as §1

[35] = molecular target: Sox2-HMG (His6 retained) Y110A (Homo sapiens, UniProt P48431 38-121, Y110A)
Outline: as §1

[36] = molecular target: Sox2-HMG (His6 retained) K103A (Homo sapiens, UniProt P48431 38-121, K103A)
Outline: as §1

[37] = molecular target: Sox2-HMG (His6 retained) K109A (Homo sapiens, UniProt P48431 38-121, K109A)
Outline: as §1

[38] = molecular target: Sox2-HMG (His6 retained) R43A (Homo sapiens, UniProt P48431 38-121, R43A)
Outline: as §1

[39] = molecular target: Sox2-HMG (His6 retained) R57A (Homo sapiens, UniProt P48431 38-121, R57A)
Outline: as §1

[40] = molecular target: Sox2-HMG (His6 retained) R98A (Homo sapiens, UniProt P48431 38-121, R98A)
Outline: as §1

[41] = molecular target: Sox2-HMG (His6 retained) N68A (Homo sapiens, UniProt P48431 38-121, N68A)
Outline: as §1

[42] = molecular target: Sox2-HMG (His6 retained) P112A (Homo sapiens, UniProt P48431 38-121, P112A)
Outline: as §1

[43] = molecular target: Sox2-HMG (His6 retained) N46A (Homo sapiens, UniProt P48431 38-121, N46A)
Outline: as §1

[44] = molecular target: Sox2-HMG (His6 retained) K65A (Homo sapiens, UniProt P48431 38-121, K65A)
Outline: as §1

[45] = molecular target: Sox2-HMG (His6 retained) H101A (Homo sapiens, UniProt P48431 38-121, H101A)
Outline: as §1

[46] = molecular target: Sox2-HMG (His6 retained) P64A (Homo sapiens, UniProt P48431 38-121, P64A)
Outline: as §1

[47] = molecular target: Sox2-HMG (His6 retained) M66A (Homo sapiens, UniProt P48431 38-121, M66A)
Outline: as §1

[48] = molecular target: Sox2-HMG (His6 retained) H105A (Homo sapiens, UniProt P48431 38-121, H105A)
Outline: as §1

Chain of Sox2-HMG (His6 retained) K80A (P48431 other isoform, or with tags, fused parts or gaps K80A | K80A K80A): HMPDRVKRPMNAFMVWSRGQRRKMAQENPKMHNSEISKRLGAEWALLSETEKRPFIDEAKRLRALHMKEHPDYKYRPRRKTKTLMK
Chain of Sox2-HMG (His6 retained) R43A (P48431 other isoform, or with tags, fused parts or gaps R43A | R43A R43A): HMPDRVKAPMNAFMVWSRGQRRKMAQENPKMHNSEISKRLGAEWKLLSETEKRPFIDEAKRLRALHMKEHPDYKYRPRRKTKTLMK
Chain of Sox2-HMG (His6 retained) R113A (P48431 other isoform, or with tags, fused parts or gaps R113A | R113A R113A): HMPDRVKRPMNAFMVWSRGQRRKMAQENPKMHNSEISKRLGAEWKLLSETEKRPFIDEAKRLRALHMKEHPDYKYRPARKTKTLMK
Chain of Sox2-HMG (His6 retained) R98A (P48431 other isoform, or with tags, fused parts or gaps R98A | R98A R98A): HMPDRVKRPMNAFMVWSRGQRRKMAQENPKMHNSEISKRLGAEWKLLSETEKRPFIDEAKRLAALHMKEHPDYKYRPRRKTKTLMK
Chain of Sox2-HMG (His6 retained) E62A (P48431 other isoform, or with tags, fused parts or gaps E62A | E62A E62A): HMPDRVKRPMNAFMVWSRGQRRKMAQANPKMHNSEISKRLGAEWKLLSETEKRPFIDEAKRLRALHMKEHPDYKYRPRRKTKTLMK
Chain of Sox2-HMG (His6 retained) E104A (P48431 other isoform, or with tags, fused parts or gaps E104A | E104A E104A): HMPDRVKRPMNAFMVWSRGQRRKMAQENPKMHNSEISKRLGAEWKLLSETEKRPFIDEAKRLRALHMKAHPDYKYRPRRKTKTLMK
Chain of Sox2-HMG (His6 retained) E70A (P48431 other isoform, or with tags, fused parts or gaps E70A | E70A E70A): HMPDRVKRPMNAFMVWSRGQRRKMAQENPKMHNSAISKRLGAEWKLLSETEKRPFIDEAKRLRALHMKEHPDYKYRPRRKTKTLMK
Chain of Sox2-HMG (His6 retained) E84A (P48431 other isoform, or with tags, fused parts or gaps E84A | E84A E84A): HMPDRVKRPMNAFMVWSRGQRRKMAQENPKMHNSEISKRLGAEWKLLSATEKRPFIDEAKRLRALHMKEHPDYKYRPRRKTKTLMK
Chain of Sox2-HMG (His6 retained) E78A (P48431 other isoform, or with tags, fused parts or gaps E78A | E78A E78A): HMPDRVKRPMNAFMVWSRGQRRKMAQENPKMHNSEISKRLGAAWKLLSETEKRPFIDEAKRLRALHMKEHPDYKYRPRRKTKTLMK
Chain of Sox2-HMG (His6 retained) F48A (P48431 other isoform, or with tags, fused parts or gaps F48A | F48A F48A): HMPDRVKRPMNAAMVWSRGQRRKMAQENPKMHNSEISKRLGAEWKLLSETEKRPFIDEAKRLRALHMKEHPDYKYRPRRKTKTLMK
Chain of Sox2-HMG (His6 retained) K115A (P48431 other isoform, or with tags, fused parts or gaps K115A | K115A K115A): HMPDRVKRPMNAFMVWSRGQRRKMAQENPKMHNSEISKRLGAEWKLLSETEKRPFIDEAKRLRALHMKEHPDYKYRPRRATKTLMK
Chain of Sox2-HMG (His6 retained) S72A (P48431 other isoform, or with tags, fused parts or gaps S72A | S72A S72A): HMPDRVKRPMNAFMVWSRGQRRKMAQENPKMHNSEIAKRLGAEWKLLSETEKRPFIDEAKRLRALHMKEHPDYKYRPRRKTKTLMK
Chain of Sox2-HMG (His6 retained) P64A (P48431 other isoform, or with tags, fused parts or gaps P64A | P64A P64A): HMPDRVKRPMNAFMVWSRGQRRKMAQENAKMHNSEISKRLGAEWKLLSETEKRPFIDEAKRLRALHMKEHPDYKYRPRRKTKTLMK
Chain of Sox2-HMG (His6 retained) T85A (P48431 other isoform, or with tags, fused parts or gaps T85A | T85A T85A): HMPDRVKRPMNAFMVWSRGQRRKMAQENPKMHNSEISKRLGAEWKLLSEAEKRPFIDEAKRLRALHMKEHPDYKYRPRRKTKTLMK
Chain of Sox2-HMG (His6 retained) M66A (P48431 other isoform, or with tags, fused parts or gaps M66A | M66A M66A): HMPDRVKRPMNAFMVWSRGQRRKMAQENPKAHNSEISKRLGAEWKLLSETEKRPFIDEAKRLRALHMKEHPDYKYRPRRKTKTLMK
Chain of Sox2-HMG (His6 retained) Q61A (P48431 other isoform, or with tags, fused parts or gaps Q61A | Q61A Q61A): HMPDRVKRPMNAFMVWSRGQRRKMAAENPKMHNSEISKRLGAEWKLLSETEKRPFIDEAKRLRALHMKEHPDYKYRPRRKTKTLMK
Chain of Sox2-HMG (His6 retained) R53A (P48431 other isoform, or with tags, fused parts or gaps R53A | R53A R53A): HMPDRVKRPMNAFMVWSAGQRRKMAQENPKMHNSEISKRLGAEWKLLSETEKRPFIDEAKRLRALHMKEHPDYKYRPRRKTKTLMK
Chain of Sox2-HMG (His6 retained) R111A (P48431 other isoform, or with tags, fused parts or gaps R111A | R111A R111A): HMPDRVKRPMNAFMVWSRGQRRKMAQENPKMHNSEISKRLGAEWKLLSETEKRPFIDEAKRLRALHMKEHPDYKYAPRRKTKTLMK
Chain of Sox2-HMG (His6 retained) K42A (P48431 other isoform, or with tags, fused parts or gaps K42A | K42A K42A): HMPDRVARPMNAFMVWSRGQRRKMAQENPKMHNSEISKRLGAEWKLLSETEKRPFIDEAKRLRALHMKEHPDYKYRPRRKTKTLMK
Chain of Sox2-HMG (His6 retained) R88A (P48431 other isoform, or with tags, fused parts or gaps R88A | R88A R88A): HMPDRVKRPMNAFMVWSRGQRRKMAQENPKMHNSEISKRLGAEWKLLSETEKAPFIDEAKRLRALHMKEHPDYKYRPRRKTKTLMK
Chain of Sox2-HMG (His6 retained) N63A (P48431 other isoform, or with tags, fused parts or gaps N63A | N63A N63A): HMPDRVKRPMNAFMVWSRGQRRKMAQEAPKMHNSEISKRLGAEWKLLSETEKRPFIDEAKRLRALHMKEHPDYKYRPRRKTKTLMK
Chain of Sox2-HMG (His6 retained) K58A (P48431 other isoform, or with tags, fused parts or gaps K58A | K58A K58A): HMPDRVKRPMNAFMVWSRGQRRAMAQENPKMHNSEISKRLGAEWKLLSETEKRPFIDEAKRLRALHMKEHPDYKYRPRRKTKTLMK
Chain of Sox2-HMG (His6 retained) S69A (P48431 other isoform, or with tags, fused parts or gaps S69A | S69A S69A): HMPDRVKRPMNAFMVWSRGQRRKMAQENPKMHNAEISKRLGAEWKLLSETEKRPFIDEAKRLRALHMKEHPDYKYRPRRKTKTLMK
Chain of Sox2-HMG (His6 retained) E86A (P48431 other isoform, or with tags, fused parts or gaps E86A | E86A E86A): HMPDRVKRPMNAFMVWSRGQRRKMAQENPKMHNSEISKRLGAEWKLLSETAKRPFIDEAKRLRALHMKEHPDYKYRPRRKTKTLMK
Chain of Sox2-HMG (His6 retained) R57A (P48431 other isoform, or with tags, fused parts or gaps R57A | R57A R57A): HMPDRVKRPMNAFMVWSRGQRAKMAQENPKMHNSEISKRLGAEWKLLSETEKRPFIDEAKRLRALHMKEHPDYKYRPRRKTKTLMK
Chain of Sox2-HMG (His6 retained) K65A (P48431 other isoform, or with tags, fused parts or gaps K65A | K65A K65A): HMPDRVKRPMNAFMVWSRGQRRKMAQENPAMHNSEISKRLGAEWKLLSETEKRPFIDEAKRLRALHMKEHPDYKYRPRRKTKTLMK
Chain of Sox2-HMG (His6 retained) Y110A (P48431 other isoform, or with tags, fused parts or gaps Y110A | Y110A Y110A): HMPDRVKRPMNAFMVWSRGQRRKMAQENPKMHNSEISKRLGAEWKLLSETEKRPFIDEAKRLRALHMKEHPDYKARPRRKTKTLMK
Chain of Sox2-HMG (His6 retained) R96A (P48431 other isoform, or with tags, fused parts or gaps R96A | R96A R96A): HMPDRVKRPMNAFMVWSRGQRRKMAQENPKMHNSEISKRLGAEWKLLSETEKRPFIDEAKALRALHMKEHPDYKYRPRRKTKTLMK
Chain of Sox2-HMG (His6 retained) R56A (P48431 other isoform, or with tags, fused parts or gaps R56A | R56A R56A): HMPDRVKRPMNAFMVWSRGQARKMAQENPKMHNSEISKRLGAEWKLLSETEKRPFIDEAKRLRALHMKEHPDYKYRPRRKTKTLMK
Chain of Sox2-HMG (His6 retained) W51A (P48431 other isoform, or with tags, fused parts or gaps W51A | W51A W51A): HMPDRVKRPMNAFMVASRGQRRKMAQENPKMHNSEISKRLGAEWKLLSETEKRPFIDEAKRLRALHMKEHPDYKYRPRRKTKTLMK
Chain of Sox2-HMG (His6 retained) R40A (P48431 other isoform, or with tags, fused parts or gaps R40A | R40A R40A): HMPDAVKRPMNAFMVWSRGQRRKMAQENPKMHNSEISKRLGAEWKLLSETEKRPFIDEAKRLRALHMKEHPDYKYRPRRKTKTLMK
Chain of Sox2-HMG (His6 retained) N68A (P48431 other isoform, or with tags, fused parts or gaps N68A | N68A N68A): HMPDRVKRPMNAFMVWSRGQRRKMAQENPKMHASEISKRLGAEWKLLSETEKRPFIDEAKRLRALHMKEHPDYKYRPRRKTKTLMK
Chain of Sox2-HMG (His6 retained) H105A (P48431 other isoform, or with tags, fused parts or gaps H105A | H105A H105A): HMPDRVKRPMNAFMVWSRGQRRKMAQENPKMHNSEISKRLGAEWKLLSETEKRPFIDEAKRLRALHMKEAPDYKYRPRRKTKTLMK
Chain of Sox2-HMG (His6 retained) M49A (P48431 other isoform, or with tags, fused parts or gaps M49A | M49A M49A): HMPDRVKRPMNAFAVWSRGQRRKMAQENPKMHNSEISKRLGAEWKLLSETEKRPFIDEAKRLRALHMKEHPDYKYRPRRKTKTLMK
Chain of Sox2-HMG (His6 retained) K87A (P48431 other isoform, or with tags, fused parts or gaps K87A | K87A K87A): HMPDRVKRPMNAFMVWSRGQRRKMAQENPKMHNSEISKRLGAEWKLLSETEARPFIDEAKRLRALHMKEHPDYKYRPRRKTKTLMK
Chain of Sox2-HMG (His6 retained) R74A (P48431 other isoform, or with tags, fused parts or gaps R74A | R74A R74A): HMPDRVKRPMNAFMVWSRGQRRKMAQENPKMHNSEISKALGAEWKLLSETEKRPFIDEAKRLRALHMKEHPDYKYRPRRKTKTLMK
Chain of Sox2-HMG (His6 retained) H101A (P48431 other isoform, or with tags, fused parts or gaps H101A | H101A H101A): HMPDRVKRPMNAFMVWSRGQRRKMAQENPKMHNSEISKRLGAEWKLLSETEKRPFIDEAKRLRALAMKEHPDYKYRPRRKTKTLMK
Chain of Sox2-HMG (His6 retained) K73A (P48431 other isoform, or with tags, fused parts or gaps K73A | K73A K73A): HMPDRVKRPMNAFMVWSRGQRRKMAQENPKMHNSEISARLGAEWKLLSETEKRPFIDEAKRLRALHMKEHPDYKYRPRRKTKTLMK
Chain of Sox2-HMG (His6 retained) S83A (P48431 other isoform, or with tags, fused parts or gaps S83A | S83A S83A): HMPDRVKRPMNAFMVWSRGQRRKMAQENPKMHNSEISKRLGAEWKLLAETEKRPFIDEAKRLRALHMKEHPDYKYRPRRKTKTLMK
Chain of Sox2-HMG (His6 retained) W79A (P48431 other isoform, or with tags, fused parts or gaps W79A | W79A W79A): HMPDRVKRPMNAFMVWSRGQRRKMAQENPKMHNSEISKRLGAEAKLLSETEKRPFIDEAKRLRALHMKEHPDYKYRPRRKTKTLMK
Chain of Sox2-HMG (His6 retained) K103A (P48431 other isoform, or with tags, fused parts or gaps K103A | K103A K103A): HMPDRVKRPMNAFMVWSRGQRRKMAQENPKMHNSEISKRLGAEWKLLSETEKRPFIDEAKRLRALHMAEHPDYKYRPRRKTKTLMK
Chain of Sox2-HMG (His6 retained) R114A (P48431 other isoform, or with tags, fused parts or gaps R114A | R114A R114A): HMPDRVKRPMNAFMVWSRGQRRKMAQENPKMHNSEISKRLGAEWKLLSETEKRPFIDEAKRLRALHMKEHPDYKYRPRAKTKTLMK
Chain of Sox2-HMG (His6 retained) H67A (P48431 other isoform, or with tags, fused parts or gaps H67A | H67A H67A): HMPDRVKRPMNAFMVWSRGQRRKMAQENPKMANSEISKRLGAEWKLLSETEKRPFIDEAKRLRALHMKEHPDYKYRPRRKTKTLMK
Chain of Sox2-HMG (His6 retained) P112A (P48431 other isoform, or with tags, fused parts or gaps P112A | P112A P112A): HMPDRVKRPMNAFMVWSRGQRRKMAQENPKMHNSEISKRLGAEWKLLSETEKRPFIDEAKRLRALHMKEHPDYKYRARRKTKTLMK
Chain of Sox2-HMG (His6 retained) M45A (P48431 other isoform, or with tags, fused parts or gaps M45A | M45A M45A): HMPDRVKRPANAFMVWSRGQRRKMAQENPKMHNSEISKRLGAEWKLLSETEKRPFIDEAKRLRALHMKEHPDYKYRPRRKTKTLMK
Chain of Sox2-HMG (His6 retained) K95A (P48431 other isoform, or with tags, fused parts or gaps K95A | K95A K95A): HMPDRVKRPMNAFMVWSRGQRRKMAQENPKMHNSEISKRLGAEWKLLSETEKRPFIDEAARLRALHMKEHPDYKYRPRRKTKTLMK

For CGCGCCTTTGTTCCCGGGT, which binding signal [1] is on record?
Its binding signal is 2.2 ± 1 Kd(mutant)/Kd(WT).

And the binding signal [2]?
The binding signal was 1.4 ± 0.4 Kd(mutant)/Kd(WT).

And the binding signal [3]?
Its binding signal is 1.1 ± 0.3 Kd(mutant)/Kd(WT).

What about the binding signal [4] of the same sequence?
The binding signal was 1.1 ± 0.5 Kd(mutant)/Kd(WT).

And the binding signal [5]?
Its binding signal is 2.4 ± 0.7 Kd(mutant)/Kd(WT).

And the binding signal [6]?
The binding signal was 2.8 ± 1.8 Kd(mutant)/Kd(WT).

And the binding signal [7]?
Its binding signal is 1.4 ± 0.7 Kd(mutant)/Kd(WT).

And the binding signal [8]?
Its binding signal is 2.9 ± 1.4 Kd(mutant)/Kd(WT).

And the binding signal [9]?
The binding signal was 5.8 ± 1 Kd(mutant)/Kd(WT).

And the binding signal [10]?
The binding signal was 0.7 ± 0.4 Kd(mutant)/Kd(WT).

What about the binding signal [11] of the same sequence?
The binding signal was 9.3 ± 1.4 Kd(mutant)/Kd(WT).

What about the binding signal [12] of the same sequence?
The binding signal was 490 ± 20 Kd(mutant)/Kd(WT).

And the binding signal [13]?
The binding signal was 0.6 ± 0.3 Kd(mutant)/Kd(WT).

And the binding signal [14]?
The binding signal was 6.1 ± 2.2 Kd(mutant)/Kd(WT).

What about the binding signal [15] of the same sequence?
Its binding signal is 1.1 ± 0.5 Kd(mutant)/Kd(WT).

And the binding signal [16]?
Its binding signal is 1.6 ± 1.1 Kd(mutant)/Kd(WT).

And the binding signal [17]?
Its binding signal is 2 ± 1.9 Kd(mutant)/Kd(WT).

What about the binding signal [18] of the same sequence?
The binding signal was 17 ± 2.8 Kd(mutant)/Kd(WT).

And the binding signal [19]?
Its binding signal is 0.9 ± 0.2 Kd(mutant)/Kd(WT).

What about the binding signal [20] of the same sequence?
The binding signal was 3 ± 0.8 Kd(mutant)/Kd(WT).

And the binding signal [21]?
Its binding signal is 1.6 ± 0.3 Kd(mutant)/Kd(WT).

And the binding signal [22]?
Its binding signal is 1.1 ± 1.1 Kd(mutant)/Kd(WT).

And the binding signal [23]?
The binding signal was 420 ± 120 Kd(mutant)/Kd(WT).

What about the binding signal [24] of the same sequence?
Its binding signal is 0.7 ± 0.4 Kd(mutant)/Kd(WT).

What about the binding signal [25] of the same sequence?
Its binding signal is 0.6 ± 0.2 Kd(mutant)/Kd(WT).

What about the binding signal [26] of the same sequence?
The binding signal was 1.3 ± 0.7 Kd(mutant)/Kd(WT).

And the binding signal [27]?
Its binding signal is 3 ± 0.6 Kd(mutant)/Kd(WT).

What about the binding signal [28] of the same sequence?
The binding signal was 0.8 ± 0.1 Kd(mutant)/Kd(WT).

And the binding signal [29]?
Its binding signal is 0.7 ± 0.2 Kd(mutant)/Kd(WT).

What about the binding signal [30] of the same sequence?
Its binding signal is 0.6 ± 0.5 Kd(mutant)/Kd(WT).

And the binding signal [31]?
The binding signal was 2.8 ± 0.3 Kd(mutant)/Kd(WT).

And the binding signal [32]?
Its binding signal is 30 ± 5.4 Kd(mutant)/Kd(WT).

And the binding signal [33]?
The binding signal was 190 ± 70 Kd(mutant)/Kd(WT).

And the binding signal [34]?
The binding signal was 2.8 ± 0.9 Kd(mutant)/Kd(WT).

And the binding signal [35]?
Its binding signal is 7.5 ± 3.5 Kd(mutant)/Kd(WT).

And the binding signal [36]?
The binding signal was 1.4 ± 1.3 Kd(mutant)/Kd(WT).

What about the binding signal [37] of the same sequence?
The binding signal was 3.2 ± 0.8 Kd(mutant)/Kd(WT).

What about the binding signal [38] of the same sequence?
The binding signal was 8.5 ± 2.2 Kd(mutant)/Kd(WT).

And the binding signal [39]?
Its binding signal is 0.8 ± 0.3 Kd(mutant)/Kd(WT).

What about the binding signal [40] of the same sequence?
Its binding signal is 0.8 ± 0.5 Kd(mutant)/Kd(WT).

And the binding signal [41]?
Its binding signal is 1.1 ± 0.5 Kd(mutant)/Kd(WT).

And the binding signal [42]?
The binding signal was 2.7 ± 1.2 Kd(mutant)/Kd(WT).

What about the binding signal [43] of the same sequence?
The binding signal was 15 ± 8.4 Kd(mutant)/Kd(WT).

What about the binding signal [44] of the same sequence?
Its binding signal is 8.5 ± 1 Kd(mutant)/Kd(WT).

What about the binding signal [45] of the same sequence?
Its binding signal is 1.9 ± 0.2 Kd(mutant)/Kd(WT).

What about the binding signal [46] of the same sequence?
Its binding signal is 2.6 ± 0.1 Kd(mutant)/Kd(WT).

And the binding signal [47]?
The binding signal was 1.8 ± 0.9 Kd(mutant)/Kd(WT).

And the binding signal [48]?
Its binding signal is 1.7 ± 1.9 Kd(mutant)/Kd(WT).
